Measured values taken from PubChem BioAssay AID368 (University of Pittsburgh Molecular Library Screening Center, 2006).
Out of some 65,000 compounds screened, about 85 (0.1%) were called active. Cut-off read from the data, not from the text of the source: active = inhibition above about 50%; inactive = the rest. The list comes from a sample in which actives are over-represented; it also holds similar structures and randomly drawn compounds.

Target: M-phase inducer phosphatase 2 (Homo sapiens) (UniProt P30305)
Assay: human Cdc25B tyrosine phosphatase blockers – biochemical, OMFP fluorescence, catalytic domain, primary screen (AID 368)
Settings: recombinant Cdc25B, OMFP fluorescence Ex485/Em525; active compounds read high;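 compounds tested at 10 µM final in the well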

Sequence of M-phase inducer phosphatase 2 (Homo sapiens) (P30305 whole entry, looked up, the tested form may be a part): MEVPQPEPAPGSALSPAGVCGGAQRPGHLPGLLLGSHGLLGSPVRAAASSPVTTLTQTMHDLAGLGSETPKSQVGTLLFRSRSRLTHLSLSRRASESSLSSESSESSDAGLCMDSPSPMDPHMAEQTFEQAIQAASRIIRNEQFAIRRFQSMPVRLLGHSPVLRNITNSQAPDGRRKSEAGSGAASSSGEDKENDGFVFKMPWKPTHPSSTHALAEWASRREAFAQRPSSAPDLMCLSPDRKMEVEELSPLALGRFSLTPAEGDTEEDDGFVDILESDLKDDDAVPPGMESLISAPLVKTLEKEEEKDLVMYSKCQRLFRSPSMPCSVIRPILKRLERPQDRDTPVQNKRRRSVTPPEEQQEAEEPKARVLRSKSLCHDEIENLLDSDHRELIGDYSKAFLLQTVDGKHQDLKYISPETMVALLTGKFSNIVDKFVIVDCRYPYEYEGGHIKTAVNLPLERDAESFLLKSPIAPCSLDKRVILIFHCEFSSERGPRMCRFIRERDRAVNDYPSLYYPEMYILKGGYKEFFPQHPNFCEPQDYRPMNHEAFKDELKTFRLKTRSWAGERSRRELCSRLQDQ

Structure (SMILES) | inhibition
CCOC(=O)c1c(NC(=O)c2cccs2)sc(C)c1C | -1.19% (inactive)
c1nnc2c3c4c(sc3ncn12)CCC4 | 0.998% (inactive)
CCn1cc(C(=O)NCC2COc3ccccc3O2)c2cc(OC)c(OC)cc2c1=O (stereo not given) | -8.97% (inactive)
COc1ccc(C(=O)NCCc2ccc(S(N)(=O)=O)cc2)cc1OC | -4.01% (inactive)
CCOC(=O)c1[nH]cnc1C(=O)NC1CCCCC1 | -0.873% (inactive)
COc1ccc(Cl)cc1NC(=O)c1oc(C)nc1C | -1.12% (inactive)
COc1cc(OC)c(C(=O)Nc2ccc(N(C)C)cc2)cc1OC | 4.05% (inactive)
O=C(COc1cccc(-n2cnnn2)c1)NCCC1=CCCCC1 | -1.12% (inactive)
CCN1C(=O)C(C(=O)NC(C)c2ccccc2)C2CC1(C)Oc1ccccc12 (stereo not given) | -6.65% (inactive)
O=C1c2ccccc2C(=O)N1CCc1nn[nH]n1 | 2.01% (inactive)
O=C(O)c1cscn1 | 5.38% (inactive)
O=c1c(F)cn(C2CCCO2)c(=O)n1Cc1ccccc1Cl (stereo not given) | 1.39% (inactive)
CCOC(=O)C1=C(C)NC(C)=C(C(=O)OCC)C1C1=COCCO1 | 1.59% (inactive)
CCCC(=O)Nc1ccc(C(=O)NCCCn2ccnc2)cc1 | 2.06% (inactive)
COCCN1C(=O)c2oc3c(C)cc(C)cc3c(=O)c2C1c1cccc(O)c1 (stereo not given) | -0.703% (inactive)
Cc1nn(Cc2ccc(Cl)c(Cl)c2)c(C)c1NC(=O)c1cc(C2CC2)on1 | -9.41% (inactive)
COc1ccc(NS(=O)(=O)c2ccc(NC(C)=O)cc2)cc1OC | -8.27% (inactive)
Cc1occc1C(=O)Nc1cccc(Cn2cccn2)c1 | -8.98% (inactive)
O=C(Nc1nc2cc3c(cc2s1)OCCO3)c1cccc(S(=O)(=O)N2CCOCC2)c1 | -3.84% (inactive)
CC(C)C1Cc2c(sc3c2c(=O)n(-c2ccccc2)c2nncn32)CO1 (stereo not given) | -39.8% (inactive)

Structure (SMILES) | inhibition
CC(=O)Nc1ccn(Cc2c(F)cccc2Cl)n1 | -13% (inactive)
Cc1ccc(NC(=O)CN2CCC3(O)CCCCC3C2c2ccc3c(c2)OCO3)c(C)c1 (stereo not given) | 5.36% (inactive)
COCCCN1C(=O)c2ccc(C(=O)Nc3ccc(OC)cc3OC)cc2C1=O | -4.42% (inactive)
COc1ccc(OC)c(C2N(c3ccccn3)C(=O)C3CCCN32)c1 (stereo not given) | 6.93% (inactive)
Cc1ccc(CNC(=O)CN2CCN(Cc3ccc(Cl)cc3)C2=O)cc1 | 1.98% (inactive)
CCOC(=O)C1CCCN(C(=O)C2CCN(c3nnc(-n4cccc4)s3)CC2)C1 (stereo not given) | 6.02% (inactive)
CCc1c(C)nc2cc(-c3cccs3)[nH]n2c1=O | -13.1% (inactive)
CC(C)(C)Oc1ncc(Br)c(OC(C)(C)C)n1 | -14.4% (inactive)
Cn1c(=O)c2c(nc(SCC(=O)Nc3ccccc3N3CCCCC3)n2C)n(C)c1=O | -12.6% (inactive)
COc1ccc(N2CC(C)Cn3c2nc2c3c(=O)n(Cc3ccccc3F)c(=O)n2C)c(OC)c1 (stereo not given) | 2.66% (inactive)
Cc1noc(C)c1C(=O)NC(C)c1ccc2c(c1)OCO2 (stereo not given) | -2.76% (inactive)
CNC(=O)c1nnn(-c2ccccc2)c1C(=O)NC | 0.211% (inactive)
CC(NC(=O)Nc1ccccc1)c1ccccc1 (stereo not given) | -11.4% (inactive)
C=CCNc1nnc(SCC(=O)N2CCCCC2)c2ccccc12 | -10.6% (inactive)
O=S(=O)(c1ccc2ccccc2c1)N1CCN(S(=O)(=O)N2CCOCC2)CC1 | -4.37% (inactive)
CC(C)Oc1ccc(C(=O)Nc2cc(=O)n(C)c(=O)n2C)cc1 | -9.38% (inactive)
CC1(C)CC(O)C(CCC(O)c2ccccc2)C(C)(C)N1 (stereo not given) | -23.8% (inactive)
CCOC(=O)c1cccc(NC(=O)C2CCCN(S(=O)(=O)c3cnc[nH]3)C2)c1 (stereo not given) | -1.24% (inactive)
O=C(CN1C(=O)C2C3C=CC(C3)C2C1=O)NCCc1ccccc1Cl (stereo not given) | -3.46% (inactive)
O=C(O)[C@@H]1CCCN1c1ncnc2sc3c(c12)CCC3 | 1.46% (inactive)

Structure (SMILES) | inhibition
c1ccc(CSc2nnc(-c3ccco3)c(-c3ccco3)n2)cc1 | 50.3% (active)
CCn1c(SCC(=O)Nc2ccccc2F)nc2c(c1=O)SC(C)C2 (stereo not given) | -15.6% (inactive)
CCOC(=O)c1c(C)nc(-c2ccccc2)nc1NC(=O)C(C)C | -5.5% (inactive)
C=CCn1c(SCC(=O)NC23CC4CC(CC(C4)C2)C3)nc(O)cc1=O | 2.29% (inactive)
COc1ccc(N2CCN(C3CC(=O)N(c4ccc5c(c4)OCCO5)C3=O)CC2)cc1 (stereo not given) | 5.32% (inactive)
O=C(Nc1cccc(NC(=O)N2CCN(c3ccccc3)CC2)c1)N1CCN(c2ccccc2)CC1 | 76.4% (active)
Cc1nnc(SCC(=O)NCCOc2ccc(Cl)cc2)n1-c1ccccc1 | -10.1% (inactive)
CC1=C(C)CC2C(=O)N(c3cccc4ccccc34)C(=O)C2C1 (stereo not given) | -7.9% (inactive)
CCOC(=O)c1sc2nc(CSCC(=O)OCc3ccc(C(=O)OC)o3)[nH]c(=O)c2c1C | -1.69% (inactive)
CCN(CC)C(=O)C1CCC(C)(C(=O)O)C1(C)C (stereo not given) | -11.3% (inactive)
C=CCn1c(=N)n(CC(O)COc2ccc(OC)cc2)c2ccccc21 (stereo not given) | 0.106% (inactive)
Cc1nc2c(-c3ccccc3)c(C)[nH]n2c(=O)c1Cl | -4.09% (inactive)
CCCCc1cc(=O)oc2cc(C)cc(OCc3nn[nH]n3)c12 | -4.64% (inactive)
CCCCSc1nnc(-c2ccc(C)cc2)o1 | -7.53% (inactive)
O=C(c1ccc(S(=O)(=O)N2CCOCC2)cc1)N1CCN(c2ccccc2)CC1 | 1.6% (inactive)
COc1cc(-c2noc(C3CCCN(S(=O)(=O)c4cccc(Cl)c4)C3)n2)cc(OC)c1OC (stereo not given) | 3.35% (inactive)
Cc1ccc(-c2csc3nnc(SCC(=O)NCc4ccco4)n23)cc1 | -17.7% (inactive)
C=CCNC(=O)CSc1nc2sc(C)c(C)c2c(=O)[nH]1 | -5.03% (inactive)
Cc1cccc(OCc2nnc(SCc3nc4cc(C(F)(F)F)ccc4c(=O)[nH]3)o2)c1 | 4.99% (inactive)
CCOC(=O)N1CCN(CC(=O)n2c(C)c(C)c3ccccc32)CC1 | -1.72% (inactive)
